Data from PubChem BioAssay (NCATS).
Records with an inconclusive call do not appear. Active and inactive are the calls of the source. The call rests on the fitted dose curve; in most records, active means well fitted curve in the direction sought with a large enough effect; inconclusive means small, poorly fitted or top-dose-only effect, or another doubt; inactive means no such curve, though single readings can be large; an effect the other way counts as inactive or inconclusive.

Experiments:
[1] = qHTS for Inhibitors of Plasmodium falciparum (GB4) proliferation (AID 504315); further: nearly all actives have a fitted effect of over 50% in size
Outline: (§1)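 Erythrocytes infected with P. falciparum line (0.3% parasitemia, 2.5% hematocrit final) incubated with compounds 72 h at 37 °C, 5% CO2; SYBR Green lysis buffer added, fluorescence read next day. Normalized to 0.29 uM artemisinin and DMSO.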

[2] = qHTS for Inhibitors of Plasmodium falciparum (7G8) proliferation (AID 504316); further: series mostly up to about 6.7 µM; nearly all actives have a fitted effect of over 65% in size
Outline: as §1

[3] = qHTS for Inhibitors of Plasmodium falciparum (HB3) proliferation (AID 504318); further: nearly all actives have a fitted effect of over 60% in size
Outline: as §1

[4] = qHTS for Inhibitors of Plasmodium falciparum (CP250) proliferation (AID 504320)
Outline: as §1

Measured: Potency

COC(=O)C1=C(C(=O)OC)[C@@H]2N(C)c3ccc(OC)cc3[C@@]23C[C@@H](C(=O)OC)N(C(=O)c2ccc(Br)cc2)C3=N1
inactive: all assays above

C[C@H]1Cc2c(COc3ccccc3)nc3c(c2CO1)CN(C(=O)NCCc1c[nH]c2ccccc12)CC3
inactive: [1] | [4]

COCCN1C=C2C(=O)C(C)(OC(=O)CCC(=O)OC)C(=O)C(Br)=C2C=C1c1ccc(OC)cc1 (centres undefined)
inactive: all assays above

CCOC(=O)CN1C(=O)N[C@@H](c2cccc(F)c2)C(C(C)=O)=C1C
inactive: all assays above
